Measured values published in PubChem BioAssay AID588689 (Southern Research Specialized Biocontainment Screening …, 2011).
The campaign covered roughly 340,000 compounds. About 1,000 (0.29%) were called active. Cut-off read from the data, not from the text of the source: inconclusive = inhibition above about 29% without an active follow-up result; inactive = below that. Only a sample is shown. Entries with a potency or affinity are not part of this list.

Target: Genome polyprotein (Dengue virus type 2 (strain 16681-PDK53)) (UniProt P29991)
Sequence (P29991 whole entry, looked up): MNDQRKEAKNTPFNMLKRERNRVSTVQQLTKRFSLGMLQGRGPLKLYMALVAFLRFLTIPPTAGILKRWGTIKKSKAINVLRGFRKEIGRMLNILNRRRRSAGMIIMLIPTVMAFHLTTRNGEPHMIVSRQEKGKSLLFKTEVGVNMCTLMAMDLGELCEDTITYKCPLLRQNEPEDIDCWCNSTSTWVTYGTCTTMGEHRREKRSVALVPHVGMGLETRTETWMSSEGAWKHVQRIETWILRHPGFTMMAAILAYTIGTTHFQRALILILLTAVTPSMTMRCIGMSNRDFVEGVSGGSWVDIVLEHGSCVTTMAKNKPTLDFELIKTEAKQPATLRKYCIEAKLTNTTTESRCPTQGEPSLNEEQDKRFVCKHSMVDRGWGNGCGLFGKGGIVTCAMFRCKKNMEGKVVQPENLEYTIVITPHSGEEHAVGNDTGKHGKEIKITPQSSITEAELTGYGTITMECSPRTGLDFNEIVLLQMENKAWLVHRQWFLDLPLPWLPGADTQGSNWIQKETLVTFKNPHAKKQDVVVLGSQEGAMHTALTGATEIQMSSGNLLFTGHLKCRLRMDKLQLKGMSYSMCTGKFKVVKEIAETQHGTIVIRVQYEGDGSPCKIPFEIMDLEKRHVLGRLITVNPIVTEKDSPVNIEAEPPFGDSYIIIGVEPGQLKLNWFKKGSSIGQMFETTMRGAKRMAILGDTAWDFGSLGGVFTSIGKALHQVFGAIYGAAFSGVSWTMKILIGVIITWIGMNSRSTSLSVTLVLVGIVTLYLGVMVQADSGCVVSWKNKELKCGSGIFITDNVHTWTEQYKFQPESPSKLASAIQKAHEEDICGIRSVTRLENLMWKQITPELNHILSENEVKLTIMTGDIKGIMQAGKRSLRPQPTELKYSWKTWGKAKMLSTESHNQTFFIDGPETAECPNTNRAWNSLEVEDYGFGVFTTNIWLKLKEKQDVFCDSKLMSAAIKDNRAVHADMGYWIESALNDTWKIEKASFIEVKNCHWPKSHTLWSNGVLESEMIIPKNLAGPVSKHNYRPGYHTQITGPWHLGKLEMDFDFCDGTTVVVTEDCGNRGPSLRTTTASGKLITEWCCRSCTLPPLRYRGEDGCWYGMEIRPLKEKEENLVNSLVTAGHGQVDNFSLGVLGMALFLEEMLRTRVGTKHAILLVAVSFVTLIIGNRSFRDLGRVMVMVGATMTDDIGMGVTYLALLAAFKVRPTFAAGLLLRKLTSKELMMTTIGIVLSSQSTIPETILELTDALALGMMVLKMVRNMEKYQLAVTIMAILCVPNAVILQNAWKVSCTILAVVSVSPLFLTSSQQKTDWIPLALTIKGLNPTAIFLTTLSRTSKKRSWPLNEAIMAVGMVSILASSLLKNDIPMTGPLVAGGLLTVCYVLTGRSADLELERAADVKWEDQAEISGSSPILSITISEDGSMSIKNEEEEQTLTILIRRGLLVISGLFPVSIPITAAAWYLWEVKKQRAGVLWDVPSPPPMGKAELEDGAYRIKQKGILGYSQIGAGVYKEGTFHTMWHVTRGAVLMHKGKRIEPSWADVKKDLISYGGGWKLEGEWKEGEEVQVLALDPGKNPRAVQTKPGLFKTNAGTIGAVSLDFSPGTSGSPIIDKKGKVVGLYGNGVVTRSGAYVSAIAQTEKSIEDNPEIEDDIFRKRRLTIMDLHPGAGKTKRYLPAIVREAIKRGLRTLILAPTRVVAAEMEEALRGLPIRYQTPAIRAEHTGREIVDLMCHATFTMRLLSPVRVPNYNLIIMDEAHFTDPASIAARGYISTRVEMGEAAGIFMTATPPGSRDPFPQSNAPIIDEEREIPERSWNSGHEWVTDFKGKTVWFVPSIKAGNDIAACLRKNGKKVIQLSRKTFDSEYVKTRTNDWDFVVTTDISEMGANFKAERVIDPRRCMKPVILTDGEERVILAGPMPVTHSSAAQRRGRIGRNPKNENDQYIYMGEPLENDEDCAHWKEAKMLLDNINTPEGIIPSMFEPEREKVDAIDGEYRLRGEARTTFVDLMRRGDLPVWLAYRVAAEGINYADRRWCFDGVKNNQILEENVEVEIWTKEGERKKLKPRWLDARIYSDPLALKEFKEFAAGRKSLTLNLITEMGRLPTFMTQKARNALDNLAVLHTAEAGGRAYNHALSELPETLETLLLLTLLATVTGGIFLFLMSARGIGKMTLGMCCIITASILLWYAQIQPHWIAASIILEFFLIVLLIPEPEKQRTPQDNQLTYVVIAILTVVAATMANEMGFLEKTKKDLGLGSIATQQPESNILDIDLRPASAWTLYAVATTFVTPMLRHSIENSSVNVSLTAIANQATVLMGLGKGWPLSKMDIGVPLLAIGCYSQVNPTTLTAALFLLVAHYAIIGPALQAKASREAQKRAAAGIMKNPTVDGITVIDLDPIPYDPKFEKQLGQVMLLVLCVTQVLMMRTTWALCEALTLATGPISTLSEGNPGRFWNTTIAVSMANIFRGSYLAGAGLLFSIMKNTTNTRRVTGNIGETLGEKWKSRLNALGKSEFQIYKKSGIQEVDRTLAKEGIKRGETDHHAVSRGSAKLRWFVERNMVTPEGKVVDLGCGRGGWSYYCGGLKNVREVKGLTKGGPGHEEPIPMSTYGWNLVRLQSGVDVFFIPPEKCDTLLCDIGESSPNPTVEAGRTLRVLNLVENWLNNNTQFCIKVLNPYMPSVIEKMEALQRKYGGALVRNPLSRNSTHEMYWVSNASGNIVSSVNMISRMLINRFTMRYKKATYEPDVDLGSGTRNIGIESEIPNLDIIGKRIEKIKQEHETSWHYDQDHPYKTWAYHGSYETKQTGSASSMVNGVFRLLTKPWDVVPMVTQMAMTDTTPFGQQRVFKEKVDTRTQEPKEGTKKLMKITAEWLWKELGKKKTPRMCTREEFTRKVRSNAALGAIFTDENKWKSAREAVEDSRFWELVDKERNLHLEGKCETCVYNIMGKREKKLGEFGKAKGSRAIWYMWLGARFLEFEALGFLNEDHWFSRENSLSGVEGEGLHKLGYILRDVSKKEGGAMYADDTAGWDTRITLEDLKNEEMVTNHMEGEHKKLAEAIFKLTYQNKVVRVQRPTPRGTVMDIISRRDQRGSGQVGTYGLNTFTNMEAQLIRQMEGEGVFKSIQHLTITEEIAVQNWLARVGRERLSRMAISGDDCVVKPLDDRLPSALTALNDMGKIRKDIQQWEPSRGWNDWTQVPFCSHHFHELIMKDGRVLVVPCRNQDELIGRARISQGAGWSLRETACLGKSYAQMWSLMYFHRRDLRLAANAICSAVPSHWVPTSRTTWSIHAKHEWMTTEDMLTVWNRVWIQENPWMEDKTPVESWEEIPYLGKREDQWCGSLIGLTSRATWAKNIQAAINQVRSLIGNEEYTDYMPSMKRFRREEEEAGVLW
Test: Dengue-2 NS5 methyltransferase inhibitors, primary screen, biochemical, confirmation dose response (AID 588689)
Conditions: Dengue-2 NS5 methyltransferase capping enzyme assay, at 25 µM, stronger effect = higher value
[1] = measured here: pilot screen replicate inhibition

Structure (SMILES): Cc1nn(-c2ccc(F)cc2)c(Cl)c1C(=O)N(C)CC(=O)Nc1cccc(F)c1
- inhibition: -5.05% (inactive)

Structure (SMILES): CCCC(=O)N(c1ccc(C(=O)O)cc1)c1nc(-c2ccccc2)c(C)s1
- inhibition: -13.9% (inactive)

Structure (SMILES): Cc1c(Br)c(=O)oc2c(Br)c(O)ccc12
- inhibition: -1.45% (inactive)

Structure (SMILES): Cc1c(Br)c(=O)oc2c(Br)c(O)c(O)cc12
- inhibition: 6.73% (inactive)

Structure (SMILES): CCOC(=O)C(=O)NNc1ccccc1OC
- inhibition: -3.11% (inactive)

Structure (SMILES): Cc1ccc(Cc2c(-c3ccc(Cl)cc3)nc3ccc(Cl)cn23)cc1
- inhibition: 7.95% (inactive)

Structure (SMILES): C#CCOc1ccc(Cl)cc1/C=C1/C(=O)ON=C1C
- inhibition: 10.6% (inactive)

Structure (SMILES): C#CCOc1c(Cl)cc(/C=C2/C(=O)ON=C2C)cc1OC
- inhibition: 19.6% (inactive)

Structure (SMILES): CCOc1cc(/C=C2/C(=O)ON=C2C)cc(Br)c1O
- inhibition: -74.3% (inactive)

Structure (SMILES): COc1ccc(/C=C2/C(=O)ON=C2C)cc1Cl
- inhibition: 5.23% (inactive)

Structure (SMILES): COc1ccc(/C=C2/C(=O)ON=C2C)cc1Br
- inhibition: 17.8% (inactive)

Structure (SMILES): S=C(NCCc1c[nH]c2ccccc12)NC1CC1
- inhibition: 2.32% (inactive)

Structure (SMILES): N#C/C(=C\c1ccc([N+](=O)[O-])cc1)C(=O)Nc1ccccc1O
- inhibition: 8.94% (inactive)

Structure (SMILES): Brc1ccc(-c2nnc3n2CCCCC3)cc1
- inhibition: -4.77% (inactive)

Structure (SMILES): Cc1ccccc1CSCCNC(=O)COc1ccc(Cl)cc1
- inhibition: -3.24% (inactive)

Structure (SMILES): Cc1occc1C(=O)NNC(=O)c1ccccc1[N+](=O)[O-]
- inhibition: 1.62% (inactive)

Structure (SMILES): CCC(=O)N1CCc2cc(Br)cc(S(=O)(=O)NCc3ccco3)c21
- inhibition: 0% (inactive)

Structure (SMILES): O=C1OC(c2ccc(Cl)cc2)/C(=C(/O)c2ccccc2)C1=O (configuration not stated)
- inhibition: 28.1% (inactive)

Structure (SMILES): CC(=O)C1=C(O)C(=O)OC1c1ccc(C)cc1 (configuration not stated)
- inhibition: -9.38% (inactive)

Structure (SMILES): CC(=O)C1=C(O)C(=O)OC1c1ccc(Cl)cc1 (configuration not stated)
- inhibition: -3.11% (inactive)

Structure (SMILES): O=C(O)c1ccccc1C(=O)c1ccc(Cl)cc1
- inhibition: 1.15% (inactive)

Structure (SMILES): CC(=O)Nc1ccc(S(=O)(=O)N2CCC(N3CCCCCC3)CC2)cc1
- inhibition: -3.4% (inactive)

Structure (SMILES): CCOc1ccc(NC(=O)C2=NN(c3ccccc3)C(=O)CC2)cc1S(=O)(=O)N1CCCCC1
- inhibition: -4.38% (inactive)

Structure (SMILES): COc1cccc(N2CC(O)Cn3c2nc2c3c(=O)[nH]c(=O)n2C)c1 (configuration not stated)
- inhibition: -3.08% (inactive)

Structure (SMILES): COc1ccc(NC(=O)c2ccc(S(=O)(=O)N3CC(C)OC(C)C3)cc2)cc1 (configuration not stated)
- inhibition: 3.36% (inactive)

Structure (SMILES): CN(CC(=O)Nc1ccc(S(=O)(=O)N(C)C)cc1)Cc1ccc(C(F)(F)F)cc1
- inhibition: 2.22% (inactive)

Structure (SMILES): O=[N+]([O-])c1cccc(C=Nc2cccc3ccccc23)c1O
- inhibition: 14.3% (inactive)

Structure (SMILES): COc1cc(CN(C)Cc2cccc3ccccc23)cc([N+](=O)[O-])c1O
- inhibition: 11.1% (inactive)
- inhibition [1]: 0.595%

Structure (SMILES): Nc1ccc(-c2ccc(N)c([N+](=O)[O-])c2)cc1[N+](=O)[O-]
- inhibition: -9.54% (inactive)

Structure (SMILES): O=C(c1cc(O)c(O)c([N+](=O)[O-])c1)c1ccccc1F
- inhibition: -7.33% (inactive)

Structure (SMILES): O=[N+]([O-])c1ccccc1N=Nc1ccc(O)cc1
- inhibition: 0% (inactive)

Structure (SMILES): Nc1ccc(N=Nc2ccccc2)cc1[N+](=O)[O-]
- inhibition: -3.11% (inactive)

Structure (SMILES): Cc1cc(Nc2ccccc2C(=O)O)n2ncnc2n1
- inhibition: 6.29% (inactive)

Structure (SMILES): Cn1c(N)c(S(=O)(=O)N2CCN(c3ccccc3F)CC2)c(=O)n(C)c1=O
- inhibition: -7.15% (inactive)

Structure (SMILES): CC(C)CC(=O)Nc1ccc(C(=O)COC(=O)C2CCC2)cc1
- inhibition: -0.65% (inactive)

Structure (SMILES): O=C1C2C3C=CC(C4CC34)C2C(=O)N1Cc1ccco1 (configuration not stated)
- inhibition: -2.18% (inactive)

Structure (SMILES): CSCCC(NS(=O)(=O)c1ccc(F)cc1)C(=O)NCc1ccc(S(N)(=O)=O)cc1 (configuration not stated)
- inhibition: 3.04% (inactive)

Structure (SMILES): C=CCn1c(SCC(=O)NC2CCCC2)nnc1-c1ccncc1
- inhibition: -3.89% (inactive)

Structure (SMILES): CCc1ccc(S(=O)(=O)/N=C2\C=C(Nc3ccc(O)cc3)C(=O)c3ccccc32)cc1
- inhibition: 8.96% (inactive)

Structure (SMILES): Cc1ccc(S(=O)(=O)Nc2ccc3cc([N+](=O)[O-])ccc3c2[N+](=O)[O-])cc1
- inhibition: -2.33% (inactive)

Structure (SMILES): Cc1cc(C)c(S(=O)(=O)/N=C2\C=C(NS(=O)(=O)c3ccccc3)C(=O)c3ccccc32)c(C)c1
- inhibition: 25.3% (inactive)

Structure (SMILES): Cc1ccc(S(=O)(=O)Nc2ccc3ncccc3c2[N+](=O)[O-])cc1
- inhibition: -1.93% (inactive)

Structure (SMILES): Cc1ccc(NC2=C/C(=N/S(=O)(=O)c3cccs3)c3ccccc3C2=O)cc1
- inhibition: 1.1% (inactive)

Structure (SMILES): CCc1ccc(S(=O)(=O)Nc2ccccn2)cc1
- inhibition: -5.27% (inactive)
- inhibition [1]: -6.09%

Structure (SMILES): Cc1ccccc1NC1=C/C(=N\S(=O)(=O)c2cccs2)c2ccccc2C1=O
- inhibition: 63.2% (inactive)

Structure (SMILES): Cc1ccc(Nc2nnc(SC(C)C(=O)NCC3CCCO3)s2)cc1C (configuration not stated)
- inhibition: 4.44% (inactive)

Structure (SMILES): CCc1ccc(N(C(=O)C(F)(F)F)C(C(=O)NC2CCCCC2)c2ccncc2)cc1 (configuration not stated)
- inhibition: 0.69% (inactive)

Structure (SMILES): Cc1n[nH]c(C)c1CCCCOc1ccccc1[N+](=O)[O-]
- inhibition: -3.29% (inactive)
- inhibition [1]: -1.21%

Structure (SMILES): CSc1nnc(C)c(=O)n1COC(=O)COc1ccccc1F
- inhibition: 9.2% (inactive)

Structure (SMILES): COc1ccc(CCn2c(C)c(C(C)=O)c3cc(OC(=O)c4ccco4)ccc32)cc1OC
- inhibition: -1.6% (inactive)

Structure (SMILES): COc1ccccc1-n1c(CNC(=O)c2ccc(S(=O)(=O)N3CCOCC3)cc2)n[nH]c1=S
- inhibition: -4.46% (inactive)

Structure (SMILES): C=C(C)CN1C(=O)c2ccccc2C1=O
- inhibition: 2.04% (inactive)

Structure (SMILES): CC(=O)N1N=C(c2ccc(C)o2)CC1c1ccc(Br)cc1 (configuration not stated)
- inhibition: -4.86% (inactive)

Structure (SMILES): COc1cc2c(cc1OC)C(COc1cccc(C(F)(F)F)c1)NCC2 (configuration not stated)
- inhibition: 6.97% (inactive)

Structure (SMILES): CCCCOc1ccc(C(=O)NCC(=O)NC2CC2)cc1
- inhibition: 1.44% (inactive)

Structure (SMILES): CCOC(=O)c1nc[nH]c1C
- inhibition: -4.86% (inactive)

Structure (SMILES): CN1C/C(=N\S(=O)(=O)c2ccccc2)N(C)C1=O
- inhibition: -4.44% (inactive)

Structure (SMILES): CC(C)c1ccc(-c2csc3nc[nH]c(=O)c23)cc1
- inhibition: -4.66% (inactive)

Structure (SMILES): Cc1ccc(S(=O)(=O)Nc2ccccc2-c2ccccc2)cc1
- inhibition: -9.37% (inactive)

Structure (SMILES): COc1ccc(S(=O)(=O)/N=C2\C=C(Nc3ccc(O)cc3)C(=O)c3ccccc32)cc1
- inhibition: 10.3% (inactive)

Structure (SMILES): Cc1ccc(S(=O)(=O)Nc2ccccc2C(N)=O)cc1
- inhibition: -8.11% (inactive)
- inhibition [1]: -8.21%

Structure (SMILES): CC(=O)OC1(C)C=Cc2ccccc2C1=NS(=O)(=O)c1ccccc1 (configuration not stated)
- inhibition: 4% (inactive)

Structure (SMILES): Cc1ccc(S(=O)(=O)/N=C2\C=C(NS(=O)(=O)c3ccccc3)C(=O)c3ccccc32)c(C)c1
- inhibition: 13.1% (inactive)

Structure (SMILES): Cc1ccc(NC2=C/C(=N\S(=O)(=O)c3cccs3)c3ccccc3C2=O)c(C)c1
- inhibition: 12.8% (inactive)

Structure (SMILES): O=[N+]([O-])c1cc(C(F)(F)F)ccc1-n1nnc2ccccc21
- inhibition: 1.31% (inactive)

Structure (SMILES): Cc1cc2cc(CNC(=O)Nc3cccc(Cl)c3)ccc2n1C
- inhibition: 22.2% (inactive)

Structure (SMILES): COCCNc1nnc(SCC(=O)NC(=O)c2ccc(Cl)cc2)s1
- inhibition: 2.89% (inactive)

Structure (SMILES): COc1ccc(OC)c(NC(=O)c2cccc(N3C(=O)C4C5CCC(C5)C4C3=O)c2)c1 (configuration not stated)
- inhibition: -6.74% (inactive)

Structure (SMILES): CCOC(=O)CCC(NC(=O)CCC(=O)NC(CCC(=O)OCC)C(=O)OCC)C(=O)OCC (configuration not stated)
- inhibition: -7.26% (inactive)

Structure (SMILES): O=C(CNC(=O)c1ccccc1F)NCCN1C(=O)S/C(=C\c2ccc3c(c2)OCO3)C1=O
- inhibition: -1.45% (inactive)

Structure (SMILES): O=C(c1ccc(CS(=O)c2ccc(F)cc2)o1)N1CCN(C2CCCCC2)CC1 (configuration not stated)
- inhibition: -10.8% (inactive)

Structure (SMILES): Cc1[nH]c(=O)[nH]c(=O)c1CSc1nnc([C@@H](NC(=O)OC(C)(C)C)C(C)C)o1
- inhibition: 0.56% (inactive)

Structure (SMILES): CC(C)(C)c1ccc(S(=O)(=O)Nc2ccccn2)cc1
- inhibition: 2.21% (inactive)

Structure (SMILES): Cc1ccc(S(=O)(=O)/N=C2\C=C(Nc3ccc(O)cc3)C(=O)c3ccccc32)cc1
- inhibition: -0.74% (inactive)

Structure (SMILES): C/C(=N\NS(=O)(=O)c1ccc(C(C)(C)C)cc1)c1ccccc1
- inhibition: -0.98% (inactive)

Structure (SMILES): COC(=O)C(C(C)=O)C1=C/C(=N\S(=O)(=O)c2ccc(C)cc2)c2ccccc2C1=O (configuration not stated)
- inhibition: -8.06% (inactive)

Structure (SMILES): O=C(CCN1C(=O)C2CC=CCC2C1=O)Nc1cccc(S(=O)(=O)N2CCCCC2)c1 (configuration not stated)
- inhibition: 0% (inactive)

Structure (SMILES): NC(=O)CSc1nnc(-c2cccs2)n1-c1ccccc1
- inhibition: -6.45% (inactive)

Structure (SMILES): COCCN(C(=O)COC(=O)CCSc1ccc(F)cc1)c1c(N)n(Cc2ccccc2)c(=O)[nH]c1=O
- inhibition: -5.13% (inactive)

Structure (SMILES): COC(=O)C1(C(=O)OC)C(C(=O)c2ccccc2)C1c1ccccc1 (configuration not stated)
- inhibition: 5.57% (inactive)

Structure (SMILES): COc1cc(SC)ccc1C(=O)Nc1cccc(S(=O)(=O)NC2=NCCCCC2)c1
- inhibition: -1.45% (inactive)

Structure (SMILES): COCCNC(=O)Nc1ccc2nc(-c3cccs3)c(-c3cccs3)nc2c1
- inhibition: -17.7% (inactive)

Structure (SMILES): COc1ccc2nc3ccccc3nc2c1
- inhibition: 18.8% (inactive)

Structure (SMILES): CCCNC(=O)c1ccc2nc(-c3ccccc3)c(-c3ccccc3)nc2c1
- inhibition: -0.8% (inactive)

Structure (SMILES): O=C(Nc1ccc(N2CCOCC2)cc1)Nc1ccc2nc(-c3ccco3)c(-c3ccco3)nc2c1
- inhibition: 13.6% (inactive)

Structure (SMILES): COc1ccc2nc3c(nc2c1)CCCC3
- inhibition: -8.49% (inactive)

Structure (SMILES): CCc1nc2ccc(C(=O)NCCc3ccco3)cc2nc1CC
- inhibition: -11.5% (inactive)

Structure (SMILES): O=C(Nc1ccc(N2CCOCC2)cc1)c1ccc2nc(-c3ccco3)c(-c3ccco3)nc2c1
- inhibition: 3.24% (inactive)

Structure (SMILES): O=C(Nc1cccc(C(F)(F)F)c1)c1ccc2nc(-c3ccco3)c(-c3ccco3)nc2c1
- inhibition: 21.6% (inactive)

Structure (SMILES): Cc1ccccc1NC(=O)Cc1cccs1
- inhibition: -7.91% (inactive)
- inhibition [1]: -5.49%

Structure (SMILES): COc1cc2c(cc1OC)CC(C(=O)NCc1ccccc1)NC2 (configuration not stated)
- inhibition: -4.57% (inactive)

Structure (SMILES): O=C(C1CCCN(S(=O)(=O)c2ccccc2)C1)N1CCN(c2ccccc2)CC1 (configuration not stated)
- inhibition: -6.74% (inactive)
